High-throughput results: PubChem BioAssay, National Center for Advancing Translational Sciences (NCATS)
An excerpt weighted towards active compounds, which were near 2.1% of everything screened.
Mito fusion yeast = inhibitors of mitochondrial division or activators of mitochondrial fusion; S. cerevisiae fusion-defective mutant growth rescue, CellTiterGlo 48 h; Potency, µM (doses to about 46.1 µM), actives largely listed as activators; hit rate 0.23% among 320,000; AID 485298; further: nearly all actives have a fitted effect of over 45% in size
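Growth-rescue viability read-out: after 48 h at the non-permissive 37C in glycerol/ethanol YPEG, yeast mitochondrial fusion mutants are measured by CellTiterGlo luminescence; compounds (23 nl pinned per well) restoring growth score as division inhibitors or fusion activators.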
Abeta yeast res = compounds reversing amyloid beta toxicity in yeast | yeast expressing A-beta42, growth rescue, OD600, 48 h; response scale: 0% DMSO, 100% iron-clioquinol control | Potency, µM (highest dose often 46.1 µM), most hits filed as activators | hit rate 0.063% among 410,000; further: nearly all actives have a fitted effect of over 55% in size
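Growth rescue measured by 600 nm absorbance after 48 h yeast culture at 30 C with compound. Values normalized between DMSO and an equimolar ferric chloride plus clioquinol control.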
Glioma ERSR ind = induces the endoplasmic reticulum stress response in human glioma cells; U87-MG GRP78 promoter luciferase reporter, 16 h; Potency, µM, most hits filed as activators; hit rate 0.02% among 420,000; AID 602332; further: series mostly up to about 76 µM; nearly all actives have a fitted effect of over 35% in size
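Stably transfected U87-MG human glioma cells carrying a GRP78-based luminescent sensor were seeded at 1000 cells/well, pin-dosed with compounds and incubated 16 h. Luciferase reagent was then added, and end-point luminescence was read after 10 min at room temperature.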
aSyn rescue = inhibitors of alpha-synuclein toxicity in yeast; hit rate 0.14% among 370,000; Yeast expressing alpha-synuclein, growth rescue, BacTiter-Glo, 24 h; AID 652106; Potency, µM (titrated, usually from 46.1 µM), usual class: activators; further: nearly all actives have a fitted effect of over 65% in size
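Galactose-induced alpha-syn yeast (OD600=0.02, raffinose-pregrown) + pinned cpd, 24 hr, 30 deg C; growth by BacTiter-Glo luminescence. Growth restoration scores as activation.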
A-T KAP1 phos = potential ataxia-telangiectasia treatments restoring KAP-1 phosphorylation. F2112 A-T fibroblasts, KAP-1 phosphorylation AlphaLISA; neocarzinostatin DNA damage 30 min before lysis. Potency, µM (series often up to 57.5 µM), usual class: activators. AID 485349. hit rate 0.19% among 320,000; further: nearly all actives have a fitted effect of over 45% in size
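ATM-like activity read as KAP-1 phosphorylation via AlphaLISA donor/acceptor antibody pairs after lysis and 6 hr at 25C. Cells were ATM-null patient fibroblasts (F2112, hTERT), dosed 60 min, then exposed to the DSB inducer NCS for 30 min.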
TDP-43 yeast inh = inhibitors of TDP-43 toxicity in yeast; TDP-43 expressing yeast growth rescue, BacTiter-Glo, 24 h; Potency, µM (series often up to 46.1 µM), usual class: activators; hit rate 1.8% among 410,000; further: nearly all actives have a fitted effect of over 50% in size
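In this qHTS, compounds that restore growth of yeast expressing TDP-43 appear as activators. Cells (OD600=0.02, galactose medium, raffinose-pregrown) are incubated with compound 24 hr at 30 deg C and growth is quantified by BacTiter-Glo.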
Large screens that a line does not name were inactive. The call rests on the fitted dose curve; in most records, active means well fitted curve in the direction sought with a large enough effect; inconclusive means small, poorly fitted or top-dose-only effect, or another doubt; inactive means no such curve, though single readings can be large; an effect the other way counts as inactive or inconclusive.

COc1ccc(Cl)cc1S(=O)(=O)N1CCN(C(=O)c2ccco2)CC1	none
Nc1nccc(-c2cccs2)n1	none
Cc1ccc(NC(=O)C2CCC(CNS(=O)(=O)c3ccc4c(c3)CCCC(=O)N4)CC2)cc1F (stereo unspecified)	none (no result: Mito fusion yeast, aSyn rescue, A-T KAP1 phos)
Cc1ccc(-c2nc3ccc(C)cn3c2Cc2cccc(Cl)c2)cc1	none (no result: Mito fusion yeast, Glioma ERSR ind, A-T KAP1 phos)
O=c1c2ccccc2[nH]c(=S)n1Cc1ccc2c(c1)OCO2	none
CC(C)CN(CC(C)C)CC(O)COc1ccccc1Br (stereo unspecified)	A-T KAP1 phos 20µM
CC1CCN(C2=C(NS(=O)(=O)c3ccccc3)C(=O)c3ccccc3C2=O)CC1	Mito fusion yeast inconclusive
Cc1c(CCC(=O)NCCCCCC(=O)O)c(=O)oc2cc3occ(-c4ccccc4)c3cc12	A-T KAP1 phos 8.91µM, TDP-43 yeast inh inconclusive
Fc1ccccc1SCc1nnc(-c2ccccc2Br)o1	TDP-43 yeast inh 22µM
C=CCNC1=C(Cl)C(=O)N(c2cccc(Cl)c2Cl)C1=O	TDP-43 yeast inh 16µM
Cc1cc(Cl)ccc1OCC(=O)Nc1ccccc1N1CCOCC1	TDP-43 yeast inh 13µM
Cc1ccc(C2C=C(c3ccc4c(c3)OCO4)Nc3ncnn32)cc1 (stereo unspecified)	TDP-43 yeast inh 13µM
O=C(c1ccc(Cl)cc1)N1CCN(C(=O)c2ccco2)CC1	none
Cc1ccc(C2=CC(c3ccccc3)n3ncnc3N2)cc1 (stereo unspecified)	TDP-43 yeast inh 13µM (no result: Mito fusion yeast, A-T KAP1 phos)
Cc1cccc(C(=O)NC(=S)NNC(=O)Cc2ccccc2)c1	none
COC(=O)c1cc(CNC(=O)c2ccc3ccccc3n2)cc(NC(=O)c2cccc(OC)c2)c1	none (no result: Mito fusion yeast, Abeta yeast res, aSyn rescue, A-T KAP1 phos, TDP-43 yeast inh)
CCOc1ccc(-c2noc(CCC(=O)O)n2)cc1	TDP-43 yeast inh 32µM
C=Nc1ccc(/C=C/c2ccnc3ccccc23)cc1	none (no result: Mito fusion yeast, Abeta yeast res, aSyn rescue, A-T KAP1 phos, TDP-43 yeast inh)
CCOc1ccc(N(CC(=O)Nc2ccccc2C)S(=O)(=O)c2c(C)[nH]c(=O)[nH]c2=O)cc1	none
CCOc1cc(C(=O)Nc2c(NC)c3ccccc3oc2=O)cc(OCC)c1OCC	none (no result: Mito fusion yeast, aSyn rescue, A-T KAP1 phos)
c1ccc(Nc2ccnc(Nc3ccccc3)n2)cc1	A-T KAP1 phos 20µM
Cc1ccc(C)c(NC(=O)CN(C)C(=O)c2ccc(-c3ccc(Cl)cc3)o2)c1	none
O=C(NCCc1csc(-c2cccnc2)n1)c1ccc(Cl)cc1	TDP-43 yeast inh inconclusive
Cc1ccc(C2C=C(c3ccccc3OC(F)F)Nc3ncnn32)cc1 (stereo unspecified)	TDP-43 yeast inh 13µM
Cc1nc(N2CCC(C)CC2)c2c(C)c(C(=O)Nc3ccc(C(F)(F)F)cc3)sc2n1	TDP-43 yeast inh inconclusive
Cc1ccc(C(=O)Oc2ccc(Cl)c3cccnc23)cc1[N+](=O)[O-]	TDP-43 yeast inh inconclusive
COc1cccc(CNC(=S)Nc2cc(C)ccc2C)c1	Abeta yeast res inconclusive, TDP-43 yeast inh inconclusive
COc1ccc2c(-c3ccccc3)cc(SCC(=O)N(C)C)nc2c1	TDP-43 yeast inh 22µM
O=C1NCCc2c1[nH]c1c(Cl)ccc(Cl)c21	TDP-43 yeast inh 10µM
Cc1c(C(=O)N2CCCCC2C)sc2ncnc(N3CCc4ccccc4C3)c12 (stereo unspecified)	TDP-43 yeast inh inconclusive
Cc1nc(CC(=O)c2ccc(O)cc2O)cs1	none
CCOc1ccc(NC(=O)CSc2cc(C)c3ccccc3n2)cc1	none (no result: aSyn rescue, A-T KAP1 phos)
CCCCn1c(CCCNC(=O)c2cccc(C)c2)nc2ccccc21	none (no result: Mito fusion yeast, aSyn rescue, A-T KAP1 phos)
Cc1ccc(C)n1-c1ccc(-c2ccnc(N)n2)cc1	TDP-43 yeast inh 32µM
CCOC(=O)c1c(-c2ccccc2)csc1NC(=O)C(C)NCCCN1CCOCC1 (stereo unspecified)	none
Cc1csc2ncnc(N3CCN(S(=O)(=O)c4cccc(C(F)(F)F)c4)CC3)c12	TDP-43 yeast inh 18µM
Cc1cccc(C(=O)NC(=S)NNC(=O)c2ccccc2Cl)c1	Abeta yeast res inconclusive, Glioma ERSR ind inconclusive, aSyn rescue 10µM
COc1cc(O)c2c(c1)OC(c1ccc(O)cc1)CC2=O (stereo unspecified)	A-T KAP1 phos 40µM, TDP-43 yeast inh 13µM
Cc1ccc(OCc2ccccc2Br)c([N+](=O)[O-])n1	TDP-43 yeast inh 10µM
O=C1NCCc2c1[nH]c1ccccc21	none
Cc1ccc(-c2nc3ccc(Br)cn3c2Cc2cccc(Cl)c2)cc1	TDP-43 yeast inh 28µM (no result: Mito fusion yeast, A-T KAP1 phos)
O=C(c1ccco1)N1CCN(S(=O)(=O)c2ccc(Cl)cc2)CC1	TDP-43 yeast inh inconclusive
CN(Cc1ccon1)C(=O)c1cnn(-c2ncc3c(n2)-c2ccccc2CCC3)c1C1CC1	none (no result: Mito fusion yeast, Abeta yeast res, aSyn rescue, A-T KAP1 phos, TDP-43 yeast inh)
COc1ccc(/C=C/c2nccc3c2[nH]c2ccccc23)cc1	none (no result: Mito fusion yeast, Abeta yeast res, A-T KAP1 phos, TDP-43 yeast inh)
O=S(=O)(NCCc1csc(-c2cccnc2)n1)c1cc(F)ccc1F	Abeta yeast res 14.1µM, TDP-43 yeast inh inconclusive
Cc1nc2ccccc2cc1OCc1ccccc1	TDP-43 yeast inh 18µM
CCOC(=O)c1cnc(-c2ccccc2)nc1C(F)(F)F	none
